Source: PubChem
The sample as a whole holds a higher share of hits than the screen did.
Pin1 inhibitor: qHTS Assay to Find Inhibitors of Pin1 | Peptidyl-prolyl cis-trans isomerase NIMA-interacting 1 (Homo sapiens), Q13526 | Pin1 FP peptide displacement, HiFluor488, 10 min | Potency, µM (doses to about 115 µM), for inactives: at the highest dose activity, negative = inhibition, usual class: inhibitors | 390,000 compounds, 0.009% hits | AID 504891, 2011; active means well fitted inhibition curve with a large enough effect in the polarisation, with a control signal flat, not every such curve was filed as active; inconclusive means small, poorly fitted or top-dose-only effect, or effect the other way, or a change in a side signal; inactive means no such curve, though single readings can be large or run the other way; the % refers to the polarisation; further: potency means the concentration at half of the fitted maximal effect
Target sequence (Q13526 whole entry, looked up): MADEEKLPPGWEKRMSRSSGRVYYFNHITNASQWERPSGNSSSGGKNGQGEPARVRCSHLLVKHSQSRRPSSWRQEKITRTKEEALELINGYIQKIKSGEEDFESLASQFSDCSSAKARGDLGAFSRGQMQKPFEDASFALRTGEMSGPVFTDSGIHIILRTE
PI5P4K alpha inh: qHTS for Inhibitors of phosphatidylinositol 5-phosphate 4-kinase (PI5P4K) | PI5P4Kalpha enzyme, ADP-Glo luminescence, 60 min; hits give low values | max response, % | 330,000 compounds, 1.2% hits; active means max response of -50% or lower; inconclusive means between -30% and -50%; inactive means -30% or higher; further: value at the top dose of about 77 µM
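Reactions run in 0.038 M HEPES pH 7.4, 0.28 mM EGTA, 0.1% CHAPS and 5% DMSO, with PI5P4Kalpha, substrate, compound and 5 microM ATP final, one hour at room temperature. Readout is ADP-Glo luminescence.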
Tb PFK inh: qHTS Assay to Find Inhibitors of T. brucei phosphofructokinase; ATP-dependent 6-phosphofructokinase (Trypanosoma brucei brucei), O15648; T. brucei PFK, ADP-Glo luminescence; Potency, µM (highest dose often 57.5 µM), for inactives: at the top dose activity, negative = inhibition, actives largely listed as inhibitors; 330,000 compounds, 0.17% hits;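 further: potency means the concentration at half of the fitted maximal effect; 0% = uninhibited 1x PFK enzyme wells and -100% = no-enzyme wells; nearly all actives have a fitted effect of over 60% in size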
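Activity is normalized to no-enzyme wells (full inhibition) and 1.25 nM enzyme wells (no inhibition). Reaction: 0.5 mM F6P, 0.1 mM ATP, 45 min RT, ADP-Glo luminescence; concentration-response curves fitted and classed by quality.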
PI4K2A inh: qHTS for small molecular inhibitors of PI4K2A. 420,000 compounds, 0.13% hits. purified PI4K2A, ADP-Glo luminescence, 1 h; hits give low values. AID 1346378, 2018. activity change, negative = inhibition, % at 76.9 µM; in the data active means activity change below about -50%; inconclusive means mostly about -30% to -49%;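 further: -100% = wells without enzyme as full effect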
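PI4K2A activity was measured by ADP-Glo luminescence: enzyme (4 ug/mL stock) and phosphatidylinositol (1.2 mM stock) in Tris pH 7.5/MgCl2/EGTA/Triton X-100 buffer were reacted with ATP (300 microM stock) for one hour at ambient temperature.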
Tb PGK inh: qHTS Assay to Find Inhibitors of Phosphoglycerate Kinase | PGK/GAPDH coupled, Kinase-Glo luminescence, 60 min | Potency, µM (titrated, usually from 57.5 µM), inactives show top-dose activity change, negative = inhibition, actives largely listed as inhibitors | AID 602233, 2012 | 380,000 compounds, 0.043% hits | Phosphoglycerate kinase, glycosomal (Trypanosoma brucei brucei), P07378; further: potency means the concentration at half of the fitted maximal effect; nearly all actives have a fitted effect of over 60% in size
Target sequence (P07378 whole entry, looked up): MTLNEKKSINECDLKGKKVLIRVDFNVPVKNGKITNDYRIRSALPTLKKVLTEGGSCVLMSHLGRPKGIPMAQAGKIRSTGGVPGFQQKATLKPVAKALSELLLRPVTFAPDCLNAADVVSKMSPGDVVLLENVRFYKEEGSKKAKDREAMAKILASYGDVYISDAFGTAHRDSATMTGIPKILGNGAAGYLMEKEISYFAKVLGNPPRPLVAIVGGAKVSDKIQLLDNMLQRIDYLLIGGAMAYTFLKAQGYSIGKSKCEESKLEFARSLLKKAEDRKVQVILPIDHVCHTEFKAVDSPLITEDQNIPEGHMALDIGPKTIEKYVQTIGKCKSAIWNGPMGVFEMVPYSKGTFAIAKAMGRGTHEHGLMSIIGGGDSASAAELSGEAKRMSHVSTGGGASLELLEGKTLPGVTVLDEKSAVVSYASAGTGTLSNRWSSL
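Recombinant glycosomal PGK reaction used 1,3-bisphosphoglycerate generated in-well by GAPDH (100nM final) in 100mM TEA pH 7.6, 5mM MgCl2, 0.01% Tween-20. After 60 minutes at room temperature, ATP was read by Kinase-Glo Plus luminescence end-point.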
* = called active by the depositor; i = inactive; ? = inconclusive; . = no result given; [ ] = remark or other dose. Unless noted, the call rests on the fitted dose curve; in most records, active means well fitted curve in the direction sought with a large enough effect; inconclusive means small, poorly fitted or top-dose-only effect, or another doubt; inactive means no such curve, though single readings can be large; an effect the other way counts as inactive or inconclusive. Unless noted, on the % scale 0 is the no-effect control and ±100 the full control effect.

SMILES | Pin1 inhibitor | PI5P4K alpha inh | Tb PFK inh | PI4K2A inh | Tb PGK inh
Nc1nc(N)c2cc(Sc3ccc(Cl)cc3)ccc2n1 | . | -15 | . | 8 | i
O=c1[nH]c(/C=C/c2ccc3c(c2)OCO3)c([N+](=O)[O-])c(=O)[nH]1 | . | . | 0% | . | .
C/C=C\C=C\C(=O)N1CC2(CC(c3cccc(NC(=O)COc4ccc(Cl)cc4)c3)=NO2)C[C@H]1C(N)=O (stereo partly specified) | ? | -81* | ? | -24 | -2%
COc1cc(-c2nnc(SCC(=O)Nc3ccc4c(c3)OCCO4)o2)cc(OC)c1OC | 2% | . | 1% | -55* | -3%
C#CCOCCOCCOCCNc1nc(N2CCN(C(=O)CCCCCCCCCCNC(=O)[C@H](CO)n3cc(CCCCCN)nn3)CC2)nc(N2CCN(C(=O)CCCCCCCCCCNC(=O)[C@H](CCCN=C(N)N)n3cc(C[C@@H](C)CC)nn3)CC2)n1 | . | . | 24% | . | .
CCOC(=O)/C(C)=C1\NC(C)(C)Cc2ccccc21 | 29% | -66* | -2% | -3 | 11%
CCn1c2ccccc2c2cc(NC(C)=O)ccc21 | 4% | 3 | -7% | -4 | i
COc1cc(-c2cc(NC=O)c3ncc(-c4ccc(C(C)=O)cc4)n3c2)ccc1O | . | -61* | . | -1 | .
CCOc1ccc(Nc2ccc(N)c(S(=O)(=O)O)c2)cc1 | . | -60* | . | -14 | ?
C=CC(=O)N1C/C(=C/c2ccc(F)cc2)C(=O)/C(=C\c2ccc(F)cc2)C1 | ? | -22 | . | -13 | 10µM*
O=c1nc2c(O)cccn2c2c1c(=O)[nH]c1ccccc12 | ? | -58* | 0% | -4 | -11%
O=C(Cn1ccccc1=S)c1ccc(Cl)c(Cl)c1 | 2% | -2 | . | -3 | 5%
O=C(O)c1ccc(NC(=S)NC(=O)c2cccc(COc3ccccc3)c2)cc1 | -5% | -55* | 0% | -4 | -1%
Cc1cc(C(=O)COC(=O)c2ccco2)c(C)n1Cc1ccco1 | ? | -55* | -11% | -8 | -7%
O=[N+]([O-])c1cc(CN2CCOCC2)c2cccnc2c1O | ? | -73* | ? | -19 | 2%
COc1ccc(S(=O)(=O)N2CCOCC2)cc1NC(=O)C1CC1 | -2% | -5 | 1% | 3 | 0%
CN(Cc1ccccc1F)Cc1cc(=O)oc2cc(O)c(Cl)cc12 | -5% | -63* | 6% | -5 | -3%
O=C(N=Nc1c(O)[nH]c2ccccc12)c1cccs1 | -1% | 0 | -29% | -6 | -13%
Cc1ccc(-c2cc(C(=O)N3CCN(c4ccc(F)cc4)CC3)c3ccccc3n2)o1 | 19% | ? | 6%[0.46 µM] | -4 | -3%
Cc1cc(SCC(=O)N/N=C/c2ccc(O)c(O)c2O)c(C)cc1Br | -4% | -87* | -17% | -2 | -10%
COc1ccc(NC(=O)CSc2nc3[nH]c(=O)cc(O)c3s2)cc1OC | ? | -6 | -2% | -10 | -11%
CC(=O)c1c(C)[nH]c(C(=O)CN2C(=O)NC3(CCCCC3)C2=O)c1C | -4% | -5 | -1% | 1 | 12%
COc1ccc(-c2c3c([nH]c(=S)c2C#N)CCC3)cc1 | ? | -70* | ? | -13 | -6%
CC(C)CC(=O)c1c(O)c(C=O)c(O)c2c1O[C@@]1(C)[C@@H](C2)C[C@H]2C[C@@H]1C2(C)C | -21% | -2 | 1% | -3 | 0%
O=C(O)C1Nc2ccc(Br)cc2C2C=CCC12 (stereo unspecified) | . | -82* | ? | -9 | 32µM*
SMILES | Pin1 inhibitor | PI5P4K alpha inh | Tb PFK inh | PI4K2A inh | Tb PGK inh
CCC(C)[C@H](NC(=O)NCc1ccc(Cl)cc1)C(=O)OC (stereo partly specified) | 1% | -3 | -3% | 2 | -7%
C#CCOCCOCCOCCNc1nc(N2CCN(C(=O)CCCCCCCCCCNC(=O)[C@H](CCCCN)n3cc(C)nn3)CC2)nc(N2CCN(C(=O)CCCCCCCCCCNC(=O)[C@H](CCCN=C(N)N)n3cc(C[C@@H](C)CC)nn3)CC2)n1 | ? | -51* | ? | -2 | 12%
Cc1cccc(NC(=O)COc2ccc(/C=C\c3[nH]c(=O)[nH]c(=O)c3[N+](=O)[O-])cc2)c1 | ? | -57* | -12% | -6 | ?
O=C(CN1C(=O)/C(=C/c2ccco2)SC1=S)Nc1ccc(C(=O)O)c(O)c1 | 34% | -68* | 11% | -14 | 28µM*
NC(=O)c1nsc(C(=O)N(c2ccc(F)cc2)C(C(=O)NC2CCCC2)c2ccncc2)c1N (stereo unspecified) | 0% | 4 | 2% | -5 | -3%
CN(C)C(=O)c1ccc(N=Nc2c(O)c3ccccc3[nH]c2=O)cc1 | 0% | -76* | . | -14 | ?
O=C(O)Cc1ccc(C(=O)CSc2ccccc2)s1 | -3% | -59* | -27% | -11 | -15%
Cc1cccc(OC(=O)CN2C(=O)C3C4CCC(C4)C3C2=O)c1C (stereo unspecified) | -9% | . | 0% | -85* | -7%
Nc1ccccc1N=c1ssnc1Cl | -5% | ? | ? | -12 | -5%
COc1cc(N=c2ssnc2Cl)c(OC)cc1Cl | -12% | -68* | ? | -7 | -10%
COc1cc(N)ccc1Nc1c2ccccc2nc2ccccc12 | . | -55* | . | -6 | .
Nc1nc2c(c3c1c(=O)oc1ccccc13)CCCCC2 | -6% | -3 | 0% | 6 | -3%
O=C(Nc1ccncc1)Nc1ccc(F)cc1F | 1% | . | -18% | 2 | -5%
C(=C\c1ccc2ccccc2n1)/c1ccccc1 | 9% | -6 | -10% | ? | ?
